Only a selection was taken, and hits are over-represented in it overall.
Tg IFNy HTS: T. gondii growth inhibition with IFN-gamma, primary screen, cell-based | Toxoplasma gondii growth in IFN-gamma-treated host cells; hits give low values | activity change, negative = inhibition, % (concentration not given with the values) | 3.8% of 69,000 active | AID 1259416, 2018; in the data active means activity change below about -70%, passing the limit was not always enough;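 further: host cells are HeLa cells infected with Toxoplasma gondii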
Starred values were filed as active, the others as inactive; i = inactive; ! = not confirmed by another sample.

SMILES | Tg IFNy HTS
Cn1cnc2c1C(COCC1CC1)CN(C(=O)c1cccs1)C2 (centres undefined) | 78
CC(=O)N(C)Cc1cc(C2CCC(CN(C)CC3=CCCOC3)CC2)nn1C (centres undefined) | 0
Cc1cnn(Cc2nc(-c3ccc(NC(=O)c4ccc(Cl)s4)cc3)oc2C)c1 | 63
CC(C)CN1C(=O)CCc2cc(NS(=O)(=O)c3ccccc3F)ccc21 | -59
Cc1ccn2c(C(=O)N3C[C@@H]4C5CCC(CC5)[C@@H]4C3)c(C)nc2c1 | 3
CC(=O)Nc1ccc(Cl)c(C(=O)N(C)Cc2ccsc2)c1 | 1
O=C(Nc1ccccc1Nc1cc(-c2ccccc2)nn1-c1ccccc1)c1ccccc1 | 84
CCN(CC)S(=O)(=O)c1ccc2c(c1)cc(C(=O)NCCN1CCCC1)n2C | -48
Cc1cc(C)c(NC(=O)Cn2c(=O)cc(C(=O)N3CCc4ccccc4C3)c3ccccc32)c(C)c1 | 8
Cc1cc(Oc2ccc(N(C)C)cc2)cc(C2CCCN(C(=O)c3c(C)noc3C)C2)n1 (centres undefined) | -9
Cn1cc(C(=O)NC2CCCC2)c(CC2CCN(C(=O)c3cc4ccccc4o3)CC2)n1 | 14
NC(=O)c1cnc2n1CCN(C(=O)c1csc(Cc3ccccc3)n1)C2 | 31
COc1ccc(-c2nc(Nc3cc(C)cc(C)c3)c3ccccc3n2)cc1 | -36
O=C1C(Cc2c[nH]c3ccccc23)N=C2c3ccccc3N=C(SCc3cc(=O)n4cc(Cl)ccc4n3)N12 (centres undefined) | 1
O=C(c1cc2cccnc2n(Cc2ccc(F)cc2)c1=O)N1CCN(c2cccc(Cl)c2)CC1 | -119*
O=C(Nc1ccc(F)cc1)c1cccnc1Oc1ccccc1 | -31
CSc1ccc(Cl)c(C(=O)Nc2ccc3c(c2)CCC(=O)N3C)c1 | 26
Cn1[nH]c(=O)c(=O)[nH]c1=S | 24
CC(C)CNC(=O)C1=NOC2(CCN(Cc3ccc(C(C)C)cc3)C2)C1 (centres undefined) | -82*
Cc1nn(-c2ccc(F)cc2)c(C)c1Cn1ccnc1C(C)C | -7
CCCc1nc(C(=O)Nc2ccc(NC(=O)CC)c(Cl)c2)cs1 | 2
CC(C)Oc1ccc(C(=O)N[C@H](CNC(=O)CN(C)C)Cc2ccc(-c3cn4cccc([C@H](C)O)c4n3)cc2)cc1Cl | -80*
O=C(c1csc(-c2cccnc2)n1)N1C[C@@H]2[C@@H]3CC[C@@H](C3)[C@@H]2C1 | -6
CCCCCc1nc(N)c(C#N)c(-c2ccco2)c1CCCC | -91*
CCN1CCCc2cc(CN(C3CCCC3)S(=O)(=O)c3ccc4[nH]c(=O)ccc4c3)ccc21 | -86*
SMILES | Tg IFNy HTS
COc1ccc([C@H]2CC=CC[C@H](C)Oc3ccccc3C(=O)N(C)[C@@H](C(C)C)C(=O)N2)c(OC)c1 (mixture of isomers) | -11
O=c1cc(Nc2ccc(OC(F)(F)F)cc2)c2ccccc2o1 | -102*
COc1ccc(-c2nc3c(s2)CN(S(=O)(=O)c2ccc(CC(C)C)cc2)CC3)cc1 | 11
COc1ccc(-c2nc(Nc3ccccc3Cl)c3ccccc3n2)cc1 | 3
CN1CC(=O)N(c2ccccc2)CC12CCN(C(=O)c1cccn1C)C2 (centres undefined) | 4
CCCn1ncc(NC(=O)c2cccc(CN3CC=CCC3)c2)n1 | -36
CCN(CC)c1ncnc2c1cnn2CC(=O)Nc1cccc(F)c1 | -75*
CO[C@H]1CN(C)C(=O)c2ccc(NC(=O)c3nc4ccccc4s3)cc2OC[C@@H](C)N(Cc2cccnc2)C[C@@H]1C | 16
C[C@@H]1CN([C@H](C)CO)S(=O)(=O)c2ccc(C#CC(C)(C)O)cc2O[C@@H]1CN(C)Cc1ccc(F)cc1 | 150
O=C(c1ccco1)N1C[C@@H]2CCCN(C(=O)CO)[C@@H]2C1 | -36
O=C(NCCC1=CCCCC1)c1nc(Nc2ccccc2)c2ccccc2n1 | -76*
COc1cccc(CC(=O)Nc2ccc(-c3nc(Cn4cccn4)c(C)o3)cc2)c1 | -44
CCOC(=O)c1c(C)nc2ccc(Cl)cc2c1-c1ccccc1 | -5
CCOC(=O)CSC1=Nc2ccccc2C2=NC(CCC(=O)NCc3ccco3)C(=O)N12 (centres undefined) | 28
O=C(NCCCN1CCOCC1)c1csc(-c2ccc(N3CCCC3)nc2)n1 | -1
C1=CC[C@H]2CN(c3nncs3)C[C@H]2C1 | -3
CC(C)CNC(=O)Cn1ncc2c(N3CCN(c4ccccn4)CC3)ncnc21 | 65
Fc1ccc(-c2noc(-c3ccc4c(c3)OCO4)n2)cc1 | 6
Cc1c(NC(=O)c2cc3nc(-c4ccccc4)cc(C)n3n2)c(=O)n(-c2ccccc2)n1C | -86*
COc1ccc(-c2nc(Nc3ccc(C)cc3)c3ccccc3n2)cc1 | -43
CN(Cc1ccccc1)C1CCN(C(=O)c2ccco2)C(C(=O)O)C1 (centres undefined) | -7
CN(C)CCN1C2(CCN(Cc3nccs3)C2)c2ccccc2S1(=O)=O (centres undefined) | 0
OC1O[C@@H]2COC(c3ccccc3)O[C@H]2[C@H](O)[C@H]1O (some centres undefined) | 24
CCCN1C(=O)CCc2cc(NS(=O)(=O)c3ccc(C(F)(F)F)cc3)ccc21 | -82*
CCOC(=O)Nc1ccc2c(c1)NC(=O)CC2c1cc(C(C)C)no1 (centres undefined) | -8
SMILES | Tg IFNy HTS
COc1c(O)cc2oc3cc(O)c(CC=C(C)C)c(O)c3c(=O)c2c1CC=C(C)C | -71*
CCn1c(C)ccc(C(=O)N[C@H]2C[C@H]3C(=O)N(C)CC(=O)N3C2)c1=O | -12
O=C1N(Cc2ccccn2)C(=O)C2(CCN(Cc3ccc4c(c3)OCO4)CC2)N1CCc1ccccc1 | 1
COc1cccc(-c2cn3nc(-c4cccs4)sc3n2)c1 | i
Cc1cc(CN(C)CC(=O)NCCc2cccc(Cl)c2)n[nH]1 | 0
CCOC(=O)c1ccc(N2CCCCC2)c(NS(=O)(=O)c2ccc(C)cc2)c1 | -100*
CN(Cc1ccoc1)c1ccc(-c2nccn2C)nn1 | 67
Cc1cccnc1Cn1nc(C2CCNCC2)n(Cc2ccccc2)c1=O | -49
O=C(Nc1ccc(Cl)cc1)ONC(=O)c1ncc(C(F)(F)F)cc1Cl | 15
Cn1cc(CCNC(=O)COc2ccccn2)c2cc(Cl)ccc21 | 16
COc1cccc(NC(=O)Nc2ccc3c(c2)C(=O)N(C)C[C@@H](OC)[C@H](C)CN[C@@H](C)CO3)c1 | -34
COCC#Cc1ccc2c(c1)O[C@H](CN(C)C(=O)C1CCOCC1)[C@H](C)CN([C@@H](C)CO)S2(=O)=O | 51
O=C(NCCc1csc(-c2ccccc2)n1)c1cccs1 | 246
O=S(=O)(NCCc1csc(-c2cccc(F)c2)n1)c1ccccc1 | -57
CCN1CCN(CC(=O)N2CCCC(c3cc(=O)n4c(n3)CCCCC4)C2)CC1 (centres undefined) | -1
Cc1cnn(Cc2nc(-c3ccc(NC(=O)c4c(F)cccc4F)cc3)oc2C)c1 | -68
COc1cc(OC)c(NC(=O)NCC(c2cccnc2)c2c[nH]c3ccccc23)cc1Cl (centres undefined) | 8
C[C@H]1CN([C@@H](C)CO)C(=O)CCCn2nncc2CO[C@@H]1CN(C)C(=O)Nc1ccccc1C(F)(F)F | -96*
COCC12CCCOC1CCN(C(=O)N1CCCC1)C2 (centres undefined) | 34
CCn1c(C2CCN(Cc3nccn3CCOC)CC2)n[nH]c1=O | -23
O=C(CCC1CCCO1)Nc1ncc(Cc2cccc(C(F)(F)F)c2)s1 (centres undefined) | -99*
CCCNC(=O)c1nc(Nc2ccc(CC)cc2)c2ccccc2n1 | -83*
CCCn1c(=O)cc(N2CCN(C(=O)CC)CC2)c2cc(C)ccc21 | -76*
CC(C)(C)c1ccc2cc(C#N)c(C#N)cc2c1 | -80*
O=C(NCc1ccccc1N1CCCC1)c1ccc(-c2ccc(Cl)cc2)[nH]c1=O | 86

Screening results as filed in PubChem BioAssay.
